Measured values taken from PubChem BioAssay (NCATS).
Results filed as inconclusive are left out. Values without a mark were called inactive. The source made the active and inactive calls. Calls come from the whole dose curve; as a rule, active = well fitted curve in the direction sought with a large enough effect; inconclusive = small, poorly fitted or top-dose-only effect, or another doubt; inactive = no such curve, though single readings can be large; an effect the other way counts as inactive or inconclusive.

test system: Zika virus NS2B-NS3 protease; experiment: Primary screen GU AMC qHTS for Zika virus inhibitors (AID 1347154); conditions: Zika NS2B-NS3 unlinked protease, AMC fluorogenic substrate; series mostly up to 54.1 µM; activity change, negative = inhibition: at the top concentration; note: nearly all actives have a fitted effect of over 70% in size;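 for activity change, negative = inhibition: 0% = no-inhibitor control and -100% = no-enzyme control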
Summary of the method: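 Unlinked Zika NS2B hydrophilic domain–NS3 protease complex at 25 nM in 10 mM Tris-HCl pH 8.0, 0.01% Tween 20, with an AMC peptide substrate. Fluorescence change (340/450 nm) over 15 min at room temperature, normalized to controls, fitted to 4-parameter Hill.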
Potency is the fitted concentration of half-maximal effect.

Compound | activity change, negative = inhibition | Potency
O=C(CC12CC3CC(CC(C3)C1)C2)Nc1cccc2nc(NCCNCCO)ccc12 | 14.6% | 
C[C@@H](NC(=O)c1ncnc(N)c1Cl)c1ncc(C(=O)Nc2cc(C(F)(F)F)c(Cl)cn2)s1 | -9.63% | 
C[C@@H](N)c1ccc(C(=O)Nc2ccnc3[nH]ccc23)cc1 | 7.42% | 
Cc1nc2c([nH]1)CCN(C(=O)c1ccc(NC(=O)c3ccccc3-c3ccccc3)cc1)c1ccccc1-2 | -5.12% | 
Fc1ccc(CNc2ncnc3ccc(F)cc23)cc1 | 1.54% | 
Cc1cc2c(cc1C1(c3ccc(C(=O)O)cn3)CC1)C(C)(C)CCC2(C)C | 4.13% | 
Cc1ccccc1C(C(=O)NC1CCCCC1)N(C(=O)CNc1ccc(C#N)cc1)c1cccc(F)c1 (stereo not drawn) | 5.34% | 
CN1CCc2c(n(Cc3ccc(C(=O)NO)cc3)c3ccccc23)C1 | -9.26% | 
COc1ccc(CCC(=O)Nc2nc3ccc(Cl)cc3s2)cc1OC | -1.31% | 
CCNC(=O)c1noc(-c2cc(C(C)C)c(O)cc2O)c1-c1ccc(CN2CCOCC2)cc1 | 5.07% | 
CN1CCC(COc2cnc(-c3cccc(Cn4nc(-c5cccc(C#N)c5)ccc4=O)c3)nc2)CC1 | 13.4% | 
CN1C(=O)C(Cc2c[nH]c3ccccc23)NC1=S (stereo not drawn) | -12.4% | 
CCCCC(F)(F)[C@@]1(O)CC[C@H]2[C@H](CC(=O)[C@@H]2CCCCCCC(=O)O)O1 | 1.34% | 
O=C(CCCN1CCN(c2ccc(F)cc2)CC1)NC1c2ccccc2CSc2ccccc21 (stereo not drawn) | 10.8% | 
Cc1cnc(-c2cc(N3CCN(C(=O)CCS(C)(=O)=O)CC3)ncc2Cl)c(C)c1 | -16.3% | 
O=C(Nc1ccc(OC(F)(F)F)cc1)c1sccc1NCc1ccnc2ccccc12 | -10.1% | 
C=CC(=O)Nc1cccc(Sc2nc(Nc3ccc(N4CCN(C)CC4)cc3)ncc2Cl)c1 | 24.3% | 
CCN1C[C@H](C)n2c(c(O)c3c(=O)n(Cc4ccc(F)c(Cl)c4)nc(C(=O)NC)c32)C1=O | -11.9% | 
CC(C)(O)CC(=O)NCCn1ccc2ncnc(Nc3ccc(Oc4cccc(C(F)(F)F)c4)c(Cl)c3)c21 | 2.13% | 

Compound | activity change, negative = inhibition | Potency
NC(=O)c1ccc(N(C(N)=O)c2c(F)cccc2F)nc1-c1ccc(F)cc1F | 14% | 
Cn1cnc(-c2cc3nccc(Oc4ccc(NC(=S)NC(=O)Cc5ccccc5)cc4F)c3s2)c1 | 3.95% | 
O=C1C(c2c(O)[nH]c3ccccc23)=Nc2ccccc21 |  | inactive
COc1nccc(-c2c(-c3ccc(F)cc3)ncn2C2CCC(O)CC2)n1 (stereo not drawn) |  | inactive
CCN1CCC(n2cc(CNc3cc(Cl)c4ncc(C#N)c(Nc5ccc(F)c(Cl)c5)c4c3)nn2)CC1 | -2.25% | 
C[C@@]1(C(=O)Nc2ccc(F)nc2)CCCN1c1nc(Nc2cc(C3CC3)[nH]n2)c2cccn2n1 | 10.3% | 
COc1cc2nccc(Oc3ccc(NC(=O)Nc4cc(C)on4)c(Cl)c3)c2cc1OC | -9.73% | 
O=C(O)CCNc1cc(N2CCc3ccccc3CC2)nc(-c2ccccn2)n1 | -12.2% | 
Cc1cnc(CNC(=O)c2c(=O)c3ccc(N4CCCN(C)CC4)nc3n3c2sc2ccccc23)cn1 | 5.27% [at 25.8 µM] | 
c1cc(OCCN2CCCCC2)cc(-c2n[nH]c3ccc(-c4ncn[nH]4)cc23)c1 |  | 24.1 µM (active)
Cc1cnc(Nc2cccc(CN3CCOCC3)c2)nc1Nc1cccc(S(=O)(=O)NC(C)(C)C)c1 | 5.83% | 
Nc1ncnc2c1c(-c1cccc(OCc3ccccc3)c1)cn2C1CC(CN2CCC2)C1 (stereo not drawn) | 14.7% | 
CS(=O)(=O)c1ccc(C2=C(c3ccccc3)C(=O)OC2)cc1 | 34.3% | 
Cc1ccc2c(c1)c1c(n2CCc2ccc(C)nc2)CCN(C)C1 | -4.03% | 
c1ccc(-c2oc3ncnc(NC[C@@H]4CCCO4)c3c2-c2ccccc2)cc1 |  | 30.4 µM (active)
CN(C)c1nc(Cc2ccc(NC(=O)c3ccc(C(F)(F)F)cc3)cc2)nc(N(C)C)c1CC(=O)O | 9.83% | 
CNC(=O)c1c(-c2ccc(F)cc2)oc2cc(N(CCO)S(C)(=O)=O)c(C3CC3)cc12 |  | 27.1 µM (active)
CCN(CCO)CCCOc1ccc2c(Nc3cc(CC(=O)Nc4cccc(F)c4)[nH]n3)ncnc2c1 | 13.4% | 

test system: Zika virus NS2B-NS3 protease (unlinked complex); experiment: Primary screen GU Rhodamine qHTS for Zika virus inhibitors: Unlinked NS2B-NS3 protease assay (AID 1347159); conditions: Recombinant ZIKV NS2B-NS3 protease, Rhodamine110 substrate fluorescence; series mostly up to 107 µM; activity change, negative = inhibition: at the top concentration; note: nearly all actives have a fitted effect of over 60% in size; for activity change, negative = inhibition: % is set by controls: 0 for no effect and ±100 for the full control effect
Summary of the method: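 A qHTS format was used, with compound concentrations ranging up to 114 microM. Each compound was preincubated with 25 nM NS2B-NS3 protease, and the substrate was then added at 1.5 microM. Curves were fitted with a 4-parameter Hill model.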

Compound | activity change, negative = inhibition | Potency
O=C(CC12CC3CC(CC(C3)C1)C2)Nc1cccc2nc(NCCNCCO)ccc12 | 134% | 
C[C@@H](NC(=O)c1ncnc(N)c1Cl)c1ncc(C(=O)Nc2cc(C(F)(F)F)c(Cl)cn2)s1 | -0.504% | 
C[C@@H](N)c1ccc(C(=O)Nc2ccnc3[nH]ccc23)cc1 | 66% | 
Cc1nc2c([nH]1)CCN(C(=O)c1ccc(NC(=O)c3ccccc3-c3ccccc3)cc1)c1ccccc1-2 | 22.4% | 
Fc1ccc(CNc2ncnc3ccc(F)cc23)cc1 | -6.36% | 
Cc1cc2c(cc1C1(c3ccc(C(=O)O)cn3)CC1)C(C)(C)CCC2(C)C |  | 10 µM (active)
Cc1ccccc1C(C(=O)NC1CCCCC1)N(C(=O)CNc1ccc(C#N)cc1)c1cccc(F)c1 (stereo not drawn) | -12.7% | 
CN1CCc2c(n(Cc3ccc(C(=O)NO)cc3)c3ccccc23)C1 | -4.45% | 
COc1ccc(CCC(=O)Nc2nc3ccc(Cl)cc3s2)cc1OC | -15% | 
CCNC(=O)c1noc(-c2cc(C(C)C)c(O)cc2O)c1-c1ccc(CN2CCOCC2)cc1 | 2.32% | 
CN1CCC(COc2cnc(-c3cccc(Cn4nc(-c5cccc(C#N)c5)ccc4=O)c3)nc2)CC1 | 53.3% | 
CN1C(=O)C(Cc2c[nH]c3ccccc23)NC1=S (stereo not drawn) | 0% [at 57.1 µM] | 
CCCCC(F)(F)[C@@]1(O)CC[C@H]2[C@H](CC(=O)[C@@H]2CCCCCCC(=O)O)O1 | -4.3% | 
O=C(CCCN1CCN(c2ccc(F)cc2)CC1)NC1c2ccccc2CSc2ccccc21 (stereo not drawn) | 19.2% | 
Cc1cnc(-c2cc(N3CCN(C(=O)CCS(C)(=O)=O)CC3)ncc2Cl)c(C)c1 | 49.8% | 
O=C(Nc1ccc(OC(F)(F)F)cc1)c1sccc1NCc1ccnc2ccccc12 | -15.5% | 
C=CC(=O)Nc1cccc(Sc2nc(Nc3ccc(N4CCN(C)CC4)cc3)ncc2Cl)c1 | 126% | 
CC(C)(O)CC(=O)NCCn1ccc2ncnc(Nc3ccc(Oc4cccc(C(F)(F)F)c4)c(Cl)c3)c21 | -12% | 

Compound | activity change, negative = inhibition | Potency
NC(=O)c1ccc(N(C(N)=O)c2c(F)cccc2F)nc1-c1ccc(F)cc1F | 6.01% | 
Cn1cnc(-c2cc3nccc(Oc4ccc(NC(=S)NC(=O)Cc5ccccc5)cc4F)c3s2)c1 | 28.5% | 
O=C1C(c2c(O)[nH]c3ccccc23)=Nc2ccccc21 | -16.6% [at 57.1 µM] | 
COc1nccc(-c2c(-c3ccc(F)cc3)ncn2C2CCC(O)CC2)n1 (stereo not drawn) | 1.99% | 
CCN1CCC(n2cc(CNc3cc(Cl)c4ncc(C#N)c(Nc5ccc(F)c(Cl)c5)c4c3)nn2)CC1 | 64.4% | 
C[C@@]1(C(=O)Nc2ccc(F)nc2)CCCN1c1nc(Nc2cc(C3CC3)[nH]n2)c2cccn2n1 | 15.3% | 
COc1cc2nccc(Oc3ccc(NC(=O)Nc4cc(C)on4)c(Cl)c3)c2cc1OC | -0.135% | 
O=C(O)CCNc1cc(N2CCc3ccccc3CC2)nc(-c2ccccn2)n1 |  | inactive
Cc1cnc(CNC(=O)c2c(=O)c3ccc(N4CCCN(C)CC4)nc3n3c2sc2ccccc23)cn1 | 5.25% [at 19.1 µM] | 
c1cc(OCCN2CCCCC2)cc(-c2n[nH]c3ccc(-c4ncn[nH]4)cc23)c1 | 20.1% | 
Cc1cnc(Nc2cccc(CN3CCOCC3)c2)nc1Nc1cccc(S(=O)(=O)NC(C)(C)C)c1 | 45.2% | 
Nc1ncnc2c1c(-c1cccc(OCc3ccccc3)c1)cn2C1CC(CN2CCC2)C1 (stereo not drawn) | 124% | 
CS(=O)(=O)c1ccc(C2=C(c3ccccc3)C(=O)OC2)cc1 | -3.28% | 
Cc1ccc2c(c1)c1c(n2CCc2ccc(C)nc2)CCN(C)C1 | 0% | 
c1ccc(-c2oc3ncnc(NC[C@@H]4CCCO4)c3c2-c2ccccc2)cc1 | -7.66% | 
CN(C)c1nc(Cc2ccc(NC(=O)c3ccc(C(F)(F)F)cc3)cc2)nc(N(C)C)c1CC(=O)O | -20.9% | 
CNC(=O)c1c(-c2ccc(F)cc2)oc2cc(N(CCO)S(C)(=O)=O)c(C3CC3)cc12 | 2.83% | 
CCN(CCO)CCCOc1ccc2c(Nc3cc(CC(=O)Nc4cccc(F)c4)[nH]n3)ncnc2c1 | 88.6% | 
